Among the data in the supplement of paper PMC12067926 are relative growth values, retold here.

The structures appear in SMILES notation. Values without a mark were called inactive.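 How the source made its calls: active = growth AUC significantly below the DMSO wells by Dunnett test; inactive = the rest.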

For the assay, the system named is Carnobacterium 1 (Carnobacterium gallinarum). Description: relative growth (AUC of 72 h growth curve relative to DMSO control, dAUC) (ratio); higher = more growth (less inhibition), active = hit call of the paper. The settings on record: 20 µM. Here is the method:
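Environmental bacterial isolates (Iceland stream sediment and Silwood Park soil) and whole stream-sediment communities were grown in LB from a 1:100 dilution with each pesticide at 20 µM (1% DMSO). A600 was read hourly for 72 h and the area under a spline-fitted growth curve (AUC) was computed. dAUC is the mean AUC of 3 biological replicates divided by the mean AUC of the DMSO controls. Significance was tested by Dunnett's test against the DMSO control.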
As to `COCC(=O)N(c1c(C)cccc1C)C(C)C(=O)OC` (stereo not given), the relative growth was 1.13.

`CC1(C)C(C=C(Cl)Cl)C1C(=O)OC(C#N)c1cccc(Oc2ccccc2)c1` (stereo not given): the relative growth was 1.32.

Turning to `CCOP(=S)(OCC)Oc1nc(Cl)c(Cl)cc1Cl`, the relative growth was 1.1.

Consider `CC(Oc1ccc(Oc2nc3ccc(Cl)cc3o2)cc1)C(=O)O` (stereo not given), for which the relative growth is 1.36.

On to `COCC(=O)N(c1c(C)cccc1C)[C@H](C)C(=O)OC`, for which the relative growth was 1.12.

Consider `CC(C)NC(=O)N1CC(=O)N(c2cc(Cl)cc(Cl)c2)C1=O`, for which the relative growth is 1.02.

Take `CO/C=C(/C(=O)OC)c1ccccc1COc1cccc(C(F)(F)F)n1`: the relative growth is 0.98.

For the compound `OC(Cn1cncn1)(c1ccc(F)cc1)c1ccccc1F` (stereo not given), the relative growth is 1.15.

As for `CC(C)N1C(=O)N(c2ccccc2)CS/C1=N\C(C)(C)C`, the relative growth was 0.913.

As for `CCN(CC)c1nc(C)cc(OP(=S)(OC)OC)n1`, the relative growth was 1.07.

For the compound `COP(=S)(OC)Oc1ccc(SC)c(C)c1`, the relative growth was 1.08.

On to `O=C(NC(=O)c1c(F)cccc1F)Nc1ccc(Cl)cc1`, for which the relative growth was 0.911.

As for `Cc1ccc(/N=C/N(C)/C=N/c2ccc(C)cc2C)c(C)c1`, the relative growth is 1.24.

For `CC1(C)[C@H](/C=C(\Cl)C(F)(F)F)[C@@H]1C(=O)OC(C#N)c1cccc(Oc2ccccc2)c1` (stereo not given in full), the relative growth is 1.38.

For the compound `COCC(C)N(C(=O)CCl)c1c(C)csc1C` (stereo not given), the relative growth was 0.859.

Consider `CCCC(Cn1cncn1)c1ccc(Cl)cc1Cl` (stereo not given), for which the relative growth was 1.13.

As for `CC(C)N1C(=O)c2ccccc2NS1(=O)=O`, the relative growth is 0.693.

Turning to `CCNC(=O)NC(=O)/C(C#N)=N/OC`, the relative growth is 0.965.

Consider `Cc1c(COC(=O)[C@@H]2[C@H](/C=C(\Cl)C(F)(F)F)C2(C)C)cccc1-c1ccccc1` (racemic), for which the relative growth is 1.17.

Regarding `CC(C)N(C)S(=O)(=O)NC(=O)c1cc(-n2c(=O)cc(C(F)(F)F)n(C)c2=O)c(F)cc1Cl`, the relative growth is 1.22.

For the compound `O=C1C2CC=CCC2C(=O)N1SC(Cl)(Cl)Cl` (stereo not given), the relative growth is 1.19.

As for `O=C1C2(Cl)C3(Cl)C4(Cl)C(Cl)(Cl)C5(Cl)C3(Cl)C1(Cl)C5(Cl)C24Cl` (stereo not given), the relative growth was 0.621.

`CC1(C)C(C(=O)OC(C#N)c2cccc(Oc3ccccc3)c2)C1(C)C` (stereo not given): the relative growth was 1.18.

As for `ClC1C(Cl)C(Cl)C(Cl)C(Cl)C1Cl` (stereo not given), the relative growth was 0.955.

Turning to `CCc1cc(C)cc(CC)c1-c1c(OC(=O)C(C)(C)C)n2n(c1=O)CCOCC2`, the relative growth is 1.01.

For `COC(=O)Nc1nc2ccccc2[nH]1`, the relative growth is 1.1.

On to `CCc1nn(C)c(C(=O)NCc2ccc(Oc3ccc(C)cc3)cc2)c1Cl`, for which the relative growth was 1.19.

As to `CCC(=O)Nc1ccc(Cl)c(Cl)c1`, the relative growth is 0.897.

`CNC(=O)/C=C(\C)OP(=O)(OC)OC`: the relative growth was 0.926.

For the compound `CCOc1cc(Oc2ccc(C(F)(F)F)cc2Cl)ccc1[N+](=O)[O-]`, the relative growth was 0.874.

For the compound `N#CCNC(=O)c1cnccc1C(F)(F)F`, the relative growth is 1.06.

With `COP(=O)(OC)OC=C(Cl)Cl`, the relative growth was 0.961.

Regarding `O=[N+]([O-])/N=C1\NCCN1Cc1ccc(Cl)nc1`, the relative growth was 1.26.

On to `COc1cccc(C(=O)NN(C(=O)c2cc(C)cc(C)c2)C(C)(C)C)c1C`, for which the relative growth is 0.863.

Consider `CC1(C)C(C=C(Cl)Cl)C1C(=O)OC(C#N)c1ccc(F)c(Oc2ccccc2)c1` (stereo not given), for which the relative growth was 0.865.

Take `CC[C@H](C)C1O[C@]2(C=C[C@@H]1C)C[C@@H]1C[C@@H](C/C=C(\C)[C@@H](O[C@H]3C[C@H](OC)[C@@H](O[C@H]4C[C@H](OC)[C@H](NC)[C@H](C)O4)[C@H](C)O3)[C@@H](C)/C=C/C=C3\CO[C@@H]4[C@H](O)C(C)=C[C@@H](C(=O)O1)[C@]34O)O2` (stereo not given in full): the relative growth is 0.609.

Consider `CC(C1CC1)C(O)(Cn1cncn1)c1ccc(Cl)cc1` (stereo not given), for which the relative growth is 1.34.

For the compound `COP(=O)(NC(C)=O)SC` (stereo not given), the relative growth is 1.08.

As for `CN1COCN(Cc2cnc(Cl)s2)/C1=N\[N+](=O)[O-]`, the relative growth is 1.12.

Consider `COP(=S)(OC)SCN1C(=O)c2ccccc2C1=O`, for which the relative growth was 1.04.
